This is an account of results in PubChem BioAssay AID624416 (The Scripps Research Institute Molecular Screening Center, 2012).

SMILES strings stand for the structures. Out of some 360,000 compounds screened, about 1,500 (0.42%) were called active. Rule as the data show it: active = inhibition above about 8.5%; inactive = the rest. Only a selection was taken, and actives are over-represented in it overall.

The inhibition is the change of the read-out against control, counted positive when it falls.

The test system of the assay is HIV-1 gp120 / PG9 antibody interaction. In words: small molecules engaging PG9 antibody – biochemical, TR-FRET, primary screen (AID 624416). To be noted: TR-FRET gp120-PG9 antibody binding; at 6.7 µM; active compounds read high. Background: In TR-FRET formats the signal depends on donor and acceptor labels being close together.
Turning to `CCN(CC)C(=O)c1ccc(NC(=O)c2cc(-n3cnnc3)ccc2Cl)cc1`, the inhibition is -0.62% (inactive).
In the case of `CCNc1nc2[nH]c(=O)c3c(c2s1)OC(N)=C(C#N)C3c1cccs1` (stereo not given), the inhibition is -1.83% (inactive).
As for `N#CC1=C(N)Oc2c(c(=O)oc3ccccc23)C1c1ccccc1OC(=O)c1cccs1` (stereo not given), the inhibition was 11% (active).
With `COc1ccc(C2C=C(C)Oc3c2c(=O)oc2ccccc32)cc1OC` (stereo not given) the figure was 0.19% (inactive); with `CC(=O)Nc1ccc(C(=O)C(Cc2ccccc2)N(C)C)cc1` (stereo not given), -2.82% (inactive); with `C[C@]12CCCCC1=CC(=O)C1C2CC[C@@]2(C)C1C[C@@H](F)[C@@H]2O` (stereo not given in full), 0.27% (inactive).
`O=C1NC(=O)C(CCc2ccccn2)(Cc2cccc(Cl)c2Cl)C(=O)N1c1ccc(Br)cc1` (stereo not given): the inhibition is -0.96% (inactive).
On to `Cc1cc2ccccn2c1C(C[N+](=O)[O-])c1c(F)cccc1Cl` (stereo not given), for which the inhibition was 1.04% (inactive).
As for `CCN(CC)C(=O)c1ccc(NC(=O)c2sccc2-c2ccccc2)cc1`, the inhibition was 9.48% (active).
Consider `CN1CCN(Cc2ccccc2C(F)(F)F)CC1`, for which the inhibition is 1.87% (inactive).
